Source: PubChem BioAssay
An excerpt weighted towards active compounds, which were near 3.6% of everything screened.
Bead autofluor: flagged as autofluorescent in microsphere protease counterscreen. compound autofluorescence counterscreen, microsphere flow cytometry; active compounds read high. fluorescence intensity (test concentration not listed). hit rate 3.1% among 360,000. AID 624483; in the data active = fluorescence intensity above about 16000; inconclusive = no clear call, values can overlap the other calls
BoNT-F LC inh: BoNT F light chain protease inhibition | Multiplex microsphere protease cleavage assay, flow cytometry | inhibition, % at 10 µM | hit rate 0.22% among 360,000; in the data active = inhibition above about 35%, passing the limit was not always enough; inconclusive = no clear call, values can overlap the other calls; also: plate controls were buffer without enzyme for full effect and enzyme alone for no effect
MazF activator: MazEF (E. coli) toxin RNase activation | AID 504720 | hit rate 0.32% among 350,000 | FAM/BHQ RNA-DNA oligo cleavage fluorescence, 5 h | activation, % at 20 µM | P0AE70; in the data active = activation above about 50%
Anthrax LF prot: anthrax lethal factor protease inhibition; inhibition, % at 10 µM; hit rate 0.12% among 360,000; multiplex microsphere protease cleavage assay, LF; AID 588501; also: plate controls were buffer without enzyme for full effect and enzyme alone for no effect
Target sequence (P15917 whole entry, looked up): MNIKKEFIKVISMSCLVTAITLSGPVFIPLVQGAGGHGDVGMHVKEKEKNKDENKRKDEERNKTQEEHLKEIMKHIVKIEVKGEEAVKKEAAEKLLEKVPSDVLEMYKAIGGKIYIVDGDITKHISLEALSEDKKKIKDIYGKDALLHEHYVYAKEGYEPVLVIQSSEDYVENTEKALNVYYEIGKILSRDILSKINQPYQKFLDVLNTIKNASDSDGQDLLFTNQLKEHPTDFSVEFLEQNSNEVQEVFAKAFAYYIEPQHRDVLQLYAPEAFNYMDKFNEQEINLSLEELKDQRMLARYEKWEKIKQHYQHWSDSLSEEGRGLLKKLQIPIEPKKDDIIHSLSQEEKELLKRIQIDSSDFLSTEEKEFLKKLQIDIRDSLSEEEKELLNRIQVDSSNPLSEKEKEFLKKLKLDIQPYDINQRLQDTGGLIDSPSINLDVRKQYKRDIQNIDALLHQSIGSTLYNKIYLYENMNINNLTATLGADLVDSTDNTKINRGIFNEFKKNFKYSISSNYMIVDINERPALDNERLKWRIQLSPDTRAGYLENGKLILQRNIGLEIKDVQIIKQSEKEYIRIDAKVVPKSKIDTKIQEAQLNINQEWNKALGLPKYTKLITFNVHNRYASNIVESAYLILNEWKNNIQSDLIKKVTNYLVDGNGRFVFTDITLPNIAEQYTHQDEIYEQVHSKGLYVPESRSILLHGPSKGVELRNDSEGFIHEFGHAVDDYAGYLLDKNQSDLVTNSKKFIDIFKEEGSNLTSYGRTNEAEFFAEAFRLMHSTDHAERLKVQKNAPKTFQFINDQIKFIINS
BoNT-A LC inh2: blocks Botulinum neurotoxin A light chain protease | multiplex microsphere protease substrate cleavage, flow cytometry | inhibition, % at 10 µM | hit rate 0.17% among 360,000 | AID 588499; also: plate controls were buffer without enzyme for full effect and enzyme alone for no effect
Numbers without * were called inactive; ? = inconclusive; / = no result given. Rule as the data show it, unless noted: active = inhibition above about 30%; inconclusive = no clear call, values can overlap the other calls; inactive = below that.

SMILES	Bead autofluor	BoNT-F LC inh	MazF activator	Anthrax LF prot	BoNT-A LC inh2
Cc1cc(OCC(=O)OCC(=O)N2CC(C)CC(C)C2)ccc1Cl (centres undefined)	4986	?	-6.0	-1.6	1.3
CCCc1cc(=O)[nH]c(SCc2nc3ccccc3s2)n1	19993*	1.5	-1.6	-0.1	0.8
CC(C(=O)O)N(c1ccccc1Cl)S(C)(=O)=O (centres undefined)	3067	-9.8	0.5	-5.6	-0.7
C=CCOc1ccccc1C1NC(=O)NC(C)=C1C(=O)NCc1ccccc1 (centres undefined)	17255*	-5.0	2.8	0.6	?
O=C(NCCCN1CCCC1=O)C1CCN(S(=O)(=O)c2ccccc2)CC1	7568	2.6	7.3	-8.8	0.9
CCn1c(SCc2nc3ccccc3c(=O)[nH]2)nnc1-c1cccnc1	23337*	0.6	2.8	1.0	?
Cc1ccc(S(=O)(=O)C(CCC(=O)N2CCOCC2)S(=O)(=O)c2ccc(C)cc2)cc1	16223*	0.7	-1.6	-0.8	-0.5
CC(C)CN(CC(C)C)C(=O)C1C2c3ccccc3C(c3ccccc32)C1C(=O)O (centres undefined)	3309	-0.5	0.8	1.0	0.4
Cc1cc(C)n(-c2nc(SCCN(C)C)c3c4c(sc3n2)CCCC4)n1	17751*	-9.0	17.1	-2.4	-7.3
CCCn1c(SCC(=O)N2CCN(c3ccc(OC)cc3)CC2)nc2c1c(=O)n(C)c(=O)n2C	19577*	-1.3	-3.2	-1.7	-0.1
COc1ccc(-c2cc3nc(C)cc(C)n3n2)cc1	20324*	-1.9	0.6	-0.2	-0.3
CCOc1cc(C(=O)NCc2nnc(SCC(=O)OC)n2C)cc(OCC)c1OCC	10330	-4.3	-2.1	3.1	-0.5
Cc1cc(NC(=O)CCCC(=O)N(CC(=O)NCCc2ccccc2)Cc2ccc(F)cc2)no1	20415*	-4.0	-4.7	-4.8	-2.8
CC(Oc1cccc(Cl)c1)C(=O)Nc1cc(Cl)ccc1N1CCOCC1 (centres undefined)	4729	-7.4	-2.7	0.3	2.9
CCCN(C(=O)c1cnccn1)c1c(N)n(Cc2ccccc2)c(=O)[nH]c1=O	3574	-1.6	-1.7	-8.3	-0.2
O=C(CCNS(=O)(=O)c1ccc(Cl)cc1)NCc1cccnc1	23127*	-0.7	-1.4	-3.2	-0.6
O=C(N/N=C/c1ccco1)/C(=C/c1cccc([N+](=O)[O-])c1)NC(=O)c1ccccc1	22258*	2.2	2.7	-0.6	-0.1
COc1ccccc1CNS(=O)(=O)c1ccc2c(c1)NC(=O)C(C)S2 (centres undefined)	5018	-2.2	8.5	0.9	-0.4
CCc1nc2ccc(C(=O)NCCCn3ccnc3)cn2c1N(C)Cc1cc2ccccc2s1	4012	-4.3	/	-3.6	-1.0
O=C(Cn1c(C(F)(F)F)nc2ccccc21)NCCN1CCCC1	22679*	-3.2	-2.3	-4.7	2.7
ON=C1c2ccccc2-c2ccccc21	3753	3.2	3.0	1.4	-2.4
CCN(C[C@H]1N[C@@](C)(C(=O)OC)[C@H]2C(=O)N(C)C(=O)[C@@H]12)S(=O)(=O)c1ccc(F)cc1	3069	0.0	6.8	-3.1	-1.0
COC(=O)CSc1nnc(-c2ccc(S(=O)(=O)N3CCCCC3)cc2)o1	9120	-3.9	7.6	6.3	-0.5
O=[N+]([O-])c1ccc(C2CCCC/C2=N\OCc2cccc(F)c2)c([N+](=O)[O-])c1 (centres undefined)	23769*	-8.8	-3.1	-4.0	?
O=C(CCC(=O)N1CCN(S(=O)(=O)c2ccccc2)CC1)c1cccs1	20748*	4.1	9.0	-0.8	?
SMILES	Bead autofluor	BoNT-F LC inh	MazF activator	Anthrax LF prot	BoNT-A LC inh2
C/C=C(\C)CN1CCc2cc(OC)c(OC)cc2C1	24105*	-7.0	-1.5	-4.4	-1.9
Cc1oc(-c2ccc(Cl)cc2)nc1CN1CCC(C(=O)NCc2cccnc2)CC1	16967*	-6.4	6.4	-2.4	-1.9
ONC(=Nc1ccc(Cl)cc1)c1ccccc1	22689*	1.1	3.0	-2.4	1.3
CC(C)CN(C(=O)C1CSC2(C)CCC(=O)N12)c1c(N)n(Cc2ccccc2)c(=O)[nH]c1=O (centres undefined)	5628	15.2	5.3	2.4	2.0
COc1ccc2c(c1)C(=O)N(c1ccc(C)cc1)C(=O)C2	2336	-4.0	1.9	-0.6	0.3
CCN(C)C1CN(Cc2cn(CCCOC)nn2)S(=O)(=O)C1 (centres undefined)	7227	-5.2	/	-0.8	-0.7
Cc1nn(CC(=O)NNC(=S)Nc2ccccc2)c(C)c1[N+](=O)[O-]	21125*	0.6	-0.8	1.1	-0.9
O=C(CCSc1nnc2ccccn12)Nc1ccc(F)cc1	23399*	1.8	-16.7	1.1	-0.1
CNC(=S)N1N=C(c2ccc(C)cc2)CC1c1ccc(Cl)cc1 (centres undefined)	?	-3.6	5.5	-2.8	-1.7
COc1ccc(CC(=O)c2c(O)cc(O)cc2O)cc1OC	22635*	-17.2	0.8	-2.3	?
CCOC(=O)COc1ccc2c(c1)C(=O)CC1(CCN(C(C)=O)CC1)O2	23933*	-2.5	3.0	-2.6	-2.5
COc1ccccc1CNC(=O)COC(=O)c1ncc(Cl)c(Cl)c1Cl	4221	?	2.2	?	?
O=C(COc1ccc2c3c(c(=O)oc2c1)CCC3)c1ccc2c(c1)OCO2	5481	-3.5	124.6*	9.7	0.3
O=c1ccccn1Cc1c(Cl)cccc1Cl	23028*	4.2	0.1	-0.6	?
Cc1ccc(S(=O)(=O)NC(=O)C2(C)CCN2C(=O)Cc2cccs2)cc1 (centres undefined)	4020	-10.3	/	-6.7	-0.5
CCOC(=O)NC1(NCC(C)C)Oc2ccccc2O1	16411*	-0.4	3.5	-6.2	-0.3
CC1Oc2ccccc2N(CC(=O)Nc2ccccc2F)C1=O (centres undefined)	3785	-20.9	2.0	-6.7	-3.0
O=C(N/N=C1\C(=O)c2cccc3cccc1c23)c1ccc(O)cc1	4427	-0.9	8.3	-2.3	0.3
COc1cccc(-c2nnc(SCC3CNC(=O)O3)n2-c2ccc(Cl)cc2)c1 (centres undefined)	2543	-3.3	3.5	-0.7	-0.4
Cc1ccnc(NC(=O)CCc2c(C)nc3ncnn3c2C)c1	20457*	1.7	0.4	-2.3	0.6
O=C(COC(=O)c1ccccc1O)Nc1cccc(S(=O)(=O)N2CCCC2)c1	3862	-7.6	8.7	-2.6	-0.5
COc1ccc2c(c1)CCc1c(C(=O)NCc3ccco3)noc1-2	24173*	-2.9	-0.9	-3.6	?
CNC(=O)/C=C/c1cccc(C(F)(F)F)c1	2221	39.8*	0.1	1.5	4.0
Cc1ccc(C(=O)NC(=S)/C=C2\N(C)c3ccccc3C2(C)C)cc1	3476	-7.0	-9.1	19.1	42.1*
CCCn1c(SCC(=O)N2CCCC2)nc2c1c(=O)n(C)c(=O)n2C	22149*	-0.9	-5.0	-3.0	?
Cc1ccc(S(=O)(=O)n2cnc3ccccc32)cc1	16399*	1.9	5.5	-3.5	0.7
O=C(CCCn1c(=S)[nH]c2cc3c(cc2c1=O)OCO3)N1CCN(c2ncccn2)CC1	20894*	3.9	-5.9	-1.9	?
Cc1ccc(N(C)S(=O)(=O)c2ccc(C)cc2)cc1	24242*	-6.5	6.6	0.1	-3.5
COc1ccc(Cn2cc(Cn3c4ccccc4c(=O)n3C(C)C)nn2)cc1	4135	-2.7	/	6.3	0.4
